# In PubChem BioAssay (EPA / NIEHS):
# Active and inactive are the calls of the source. The calls were made as follows: active = hit-call score of the fitted dose curve at least 0.9, where 1 is the maximum; inactive = score below 0.9.
# Key:
# [1] = molecular target: Paired box protein Pax-6 (Homo sapiens) (UniProt P26367); assay: ATG_Pax6_CIS: Attagene CIS-FACTORIAL HepG2 Assay for human Paired Box 6 (PAX6) (AID 2282956); settings: HepG2 CIS-FACTORIAL PAX6 reporter transcription, RNA readout; actives raise or lower the signal
# Paired box protein Pax-6 (Homo sapiens), sequence (P26367 whole entry, looked up): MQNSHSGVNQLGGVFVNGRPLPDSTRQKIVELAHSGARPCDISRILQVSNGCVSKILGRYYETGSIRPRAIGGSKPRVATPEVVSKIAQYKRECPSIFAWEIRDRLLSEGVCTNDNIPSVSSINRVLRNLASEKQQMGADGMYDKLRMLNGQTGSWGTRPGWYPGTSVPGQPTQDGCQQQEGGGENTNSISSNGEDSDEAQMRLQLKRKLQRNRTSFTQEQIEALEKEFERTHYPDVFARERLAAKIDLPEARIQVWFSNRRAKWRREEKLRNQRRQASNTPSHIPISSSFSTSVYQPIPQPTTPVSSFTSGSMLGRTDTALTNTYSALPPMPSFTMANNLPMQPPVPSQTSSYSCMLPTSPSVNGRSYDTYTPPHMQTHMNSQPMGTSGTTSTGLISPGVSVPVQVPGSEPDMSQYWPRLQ
# Procedure, shortened: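 After twenty-four hours of chemical exposure, transfected HepG2 cells are harvested for RNA. Cis-promoter reporter transcripts are amplified, fluorescently labelled and sized by capillary electrophoresis, with gain and loss of signal scored against DMSO.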
# [2] = ATG_PXRE_CIS: Attagene CIS-FACTORIAL HepG2 Assay for human Pregnane X Receptor Element (PXRE) (AID 2282957); settings: HepG2 Attagene CIS-FACTORIAL PXRE reporter, mRNA; actives raise or lower the signal
# Procedure, shortened: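 Cis-element reporter mRNA in human hepatoma HepG2 cells is measured 24 h post-dosing by RT-PCR, primer-extension labeling and capillary electrophoresis; gain or loss of signal is fitted relative to DMSO.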
# [3] = ATG_PPRE_CIS: Attagene CIS-FACTORIAL HepG2 Assay for human Peroxisome Proliferator-activated Response Element (PPRE) (AID 2282958); settings: HepG2 PPRE cis-element reporter, Attagene transcription factor profiling; actives raise or lower the signal
# Procedure, shortened: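 HepG2, transient MRTU transfection (cis promoter elements, endogenous TFs). 24 h dosing. RNA → oligo(dT) RT → PCR → 6-FAM primer extension → HpaI digest → CE. Bidirectional fit vs DMSO.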
# [4] = ATG_RORE_CIS: Attagene CIS-FACTORIAL HepG2 Assay for human RAR-related Orphan Receptor Element (RORE) (AID 2282959); settings: HepG2 Attagene cis-factorial RORE reporter, mRNA; actives raise or lower the signal
# Procedure, shortened: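 Transient MRTU transfection of human HepG2 liver cells (FuGene 6); 24 h compound exposure; TriZol RNA, oligo(dT) RT, PCR, FAM labeling, HpaI cut, CE fragment analysis. DMSO = negative control/baseline.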
# [5] = ATG_Sox_CIS: Attagene CIS-FACTORIAL HepG2 Assay for human SRY-box transcription factor (SOX) (AID 2282960); settings: HepG2 Attagene cis-factorial SOX reporter, mRNA; actives raise or lower the signal
# Procedure, shortened: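 Endogenous factor activity in human liver HepG2 cells carrying transfected cis-regulated reporter units. RNA taken 24 h post-dose, reverse-transcribed, PCR-amplified and sized by capillary electrophoresis. Gain or loss of signal fitted relative to DMSO.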
# [6] = molecular target: Transcription factor Sp1 (Homo sapiens) (UniProt P08047); assay: ATG_Sp1_CIS: Attagene CIS-FACTORIAL HepG2 Assay for human Specificity Protein 1 (Sp1) (AID 2282961); settings: HepG2 Sp1 cis-reporter transcription, actives raise or lower the signal
# Transcription factor Sp1 (Homo sapiens), sequence (P08047 whole entry, looked up): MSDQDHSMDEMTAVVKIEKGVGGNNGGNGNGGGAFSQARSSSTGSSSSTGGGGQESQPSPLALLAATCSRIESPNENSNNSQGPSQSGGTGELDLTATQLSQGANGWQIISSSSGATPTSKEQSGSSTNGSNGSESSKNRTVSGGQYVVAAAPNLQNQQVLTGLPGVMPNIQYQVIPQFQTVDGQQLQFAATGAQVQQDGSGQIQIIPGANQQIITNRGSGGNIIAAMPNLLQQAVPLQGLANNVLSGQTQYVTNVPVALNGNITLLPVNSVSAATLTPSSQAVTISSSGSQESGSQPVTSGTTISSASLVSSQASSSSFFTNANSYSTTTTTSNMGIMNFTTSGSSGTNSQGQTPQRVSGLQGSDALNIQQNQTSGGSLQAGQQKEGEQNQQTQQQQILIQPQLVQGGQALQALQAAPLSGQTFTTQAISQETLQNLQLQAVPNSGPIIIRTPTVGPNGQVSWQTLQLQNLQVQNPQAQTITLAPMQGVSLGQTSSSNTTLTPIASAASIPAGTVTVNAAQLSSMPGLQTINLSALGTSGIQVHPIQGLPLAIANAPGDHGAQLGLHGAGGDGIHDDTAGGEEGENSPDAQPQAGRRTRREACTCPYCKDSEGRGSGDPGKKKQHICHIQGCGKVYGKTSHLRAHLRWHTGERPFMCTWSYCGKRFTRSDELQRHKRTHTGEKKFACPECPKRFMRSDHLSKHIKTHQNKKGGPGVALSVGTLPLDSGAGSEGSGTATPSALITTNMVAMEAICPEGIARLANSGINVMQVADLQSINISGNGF
# Procedure, shortened: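 Transient MRTU-transfected HepG2, 24 h compound exposure. Total RNA → oligo(dT) RT → PCR of reporter → 6-FAM primer extension → HpaI digest → CE. Endpoint fitted both directions vs DMSO.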
# [7] = ATG_SREBP_CIS: Attagene CIS-FACTORIAL HepG2 Assay for human Sterol Regulatory Element Binding (SREBP) (AID 2282962); settings: HepG2 Attagene cis-factorial SREBP reporter, mRNA; actives raise or lower the signal
# Procedure, shortened: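 Twenty-four hours after chemical dosing of transfected HepG2 cultures, reporter RNA was converted to cDNA, amplified, end-labelled with 6-FAM and resolved by capillary electrophoresis. Responses were fitted relative to DMSO.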
# [8] = molecular target: Signal transducer and activator of transcription 3 (Homo sapiens) (UniProt P40763); assay: ATG_STAT3_CIS: Attagene CIS-FACTORIAL HepG2 Assay for human Signal Transducer and Activator of Transcription 3 (STAT3) (AID 2282963); settings: HepG2, Attagene cis-factorial STAT3 reporter transcription; actives raise or lower the signal
# Signal transducer and activator of transcription 3 (Homo sapiens), sequence (P40763 whole entry, looked up): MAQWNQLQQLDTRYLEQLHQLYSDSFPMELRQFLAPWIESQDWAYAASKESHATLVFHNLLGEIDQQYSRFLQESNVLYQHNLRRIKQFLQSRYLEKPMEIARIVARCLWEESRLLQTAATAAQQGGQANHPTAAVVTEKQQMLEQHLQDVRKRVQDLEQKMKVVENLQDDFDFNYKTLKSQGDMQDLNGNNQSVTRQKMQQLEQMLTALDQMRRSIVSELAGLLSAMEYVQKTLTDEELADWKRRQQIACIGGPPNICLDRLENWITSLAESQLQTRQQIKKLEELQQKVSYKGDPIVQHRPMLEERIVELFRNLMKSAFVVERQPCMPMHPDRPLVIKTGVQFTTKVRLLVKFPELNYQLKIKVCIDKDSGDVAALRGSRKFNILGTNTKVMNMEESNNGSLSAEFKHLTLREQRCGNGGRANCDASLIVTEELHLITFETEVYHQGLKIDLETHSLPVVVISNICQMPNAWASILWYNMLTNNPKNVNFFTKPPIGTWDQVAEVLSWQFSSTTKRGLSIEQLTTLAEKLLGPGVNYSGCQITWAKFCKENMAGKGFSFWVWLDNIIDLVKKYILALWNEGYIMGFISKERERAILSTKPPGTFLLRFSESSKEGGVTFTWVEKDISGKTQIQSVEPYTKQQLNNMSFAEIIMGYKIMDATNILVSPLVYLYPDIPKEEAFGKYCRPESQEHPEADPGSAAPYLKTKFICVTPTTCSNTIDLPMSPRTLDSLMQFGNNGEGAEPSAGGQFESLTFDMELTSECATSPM
# Procedure, shortened: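 HepG2 cells transiently transfected with multiple cis-element-driven reporter units report endogenous transcription factor activity. After 24 h compound exposure, reporter mRNA is measured by RT-PCR, 6-FAM labelling, HpaI digestion and capillary electrophoresis. Fitted bidirectionally versus DMSO.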
# [9] = ATG_TA_CIS: Attagene CIS-FACTORIAL HepG2 Assay for human TA Basal Promoter (AID 2282964); settings: HepG2 Attagene CIS-factorial TA basal promoter reporter; actives raise or lower the signal
# Procedure, shortened: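 Transfected HepG2, 24 h compound exposure; RNA → RT-PCR → FAM primer extension → HpaI cut → CE fluorescence. Gain/loss-of-signal fitted against DMSO negative control. Background-control readout.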
# [10] = ATG_TCF_b_cat_CIS: Attagene CIS-FACTORIAL HepG2 Assay for human T-Cell-Factor with beta-catenin (TCF/b-cat) (AID 2282965); settings: HepG2 TCF/beta-catenin cis-reporter transcription, actives raise or lower the signal
# Procedure, shortened: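 HepG2 cells transiently transfected with cis-promoter-driven multiplexed reporter units; reporter mRNA measured 24 h after dosing by RT-PCR, FAM labelling, HpaI digestion and capillary electrophoresis. Bidirectional fitting relative to DMSO baseline.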
structure (smiles),measurement,setting,value
Cc1c(C2(c3cc(Br)c(O)c(Br)c3C)OS(=O)(=O)c3ccccc32)cc(Br)c(O)c1Br,outcome,[1],inactive
same,AC50,[2],11 µM (active)
same,outcome,[3],inactive
same,outcome,[4],inactive
same,outcome,[5],inactive
same,outcome,[6],inactive
same,outcome,[7],inactive
same,outcome,[8],inactive
same,outcome,[9],inactive
same,outcome,[10],inactive
CCCC(=O)OC(C)(C)Cc1ccccc1,outcome,[1],inactive
same,AC50,[2],27 µM (active)
same,AC50,[3],178 µM (active)
same,outcome,[4],inactive
same,outcome,[5],inactive
same,outcome,[6],inactive
same,outcome,[7],inactive
same,outcome,[8],inactive
CCC(C)S (configuration not stated),outcome,[1],inactive
same,outcome,[2],inactive
same,outcome,[3],inactive
same,outcome,[4],inactive
same,outcome,[5],inactive
same,outcome,[6],inactive
same,outcome,[7],inactive
same,outcome,[8],inactive
same,outcome,[9],inactive
same,outcome,[10],inactive
BrCc1cccc(Oc2ccccc2)c1,outcome,[1],inactive
same,AC50,[2],26.3 µM (active)
same,outcome,[3],inactive
same,outcome,[4],inactive
same,outcome,[5],inactive
same,outcome,[6],inactive
same,outcome,[7],inactive
same,outcome,[8],inactive
same,outcome,[9],inactive
same,AC50,[10],100 µM (active)
O=c1[nH]c(=O)c2cn[nH]c2[nH]1,outcome,[1],inactive
same,outcome,[2],inactive
same,outcome,[3],inactive
same,outcome,[4],inactive
same,outcome,[5],inactive
same,outcome,[6],inactive
same,outcome,[7],inactive
same,outcome,[8],inactive
same,outcome,[9],inactive
same,outcome,[10],inactive
NC1CCCCC1N (configuration not stated),outcome,[1],inactive
same,outcome,[2],inactive
same,outcome,[3],inactive
same,outcome,[4],inactive
same,outcome,[5],inactive
same,outcome,[6],inactive
same,outcome,[7],inactive
same,outcome,[8],inactive
same,outcome,[9],inactive
same,outcome,[10],inactive
C=C(C)C(=O)OCC(CC)(COC(=O)C(=C)C)COC(=O)C(=C)C,outcome,[1],inactive
same,AC50,[2],10.6 µM (active)
same,outcome,[3],inactive
same,outcome,[4],inactive
same,outcome,[5],inactive
same,outcome,[6],inactive
same,outcome,[7],inactive
same,outcome,[8],inactive
same,outcome,[9],inactive
same,outcome,[10],inactive
CC(CN=Cc1ccccc1O)N=Cc1ccccc1O (configuration not stated),outcome,[1],inactive
same,outcome,[2],inactive
same,outcome,[3],inactive
same,outcome,[4],inactive
same,outcome,[5],inactive
same,outcome,[6],inactive
same,outcome,[7],inactive
same,outcome,[8],inactive
same,outcome,[9],inactive
CC/C=C\CC/C=C/CO,outcome,[1],inactive
same,AC50,[2],27.3 µM (active)
same,outcome,[3],inactive
same,outcome,[4],inactive
same,outcome,[5],inactive
same,outcome,[6],inactive
same,outcome,[7],inactive
same,outcome,[8],inactive
same,outcome,[9],inactive
same,outcome,[10],inactive
C=CCCCCCCCCCC,outcome,[1],inactive
same,outcome,[2],inactive
same,outcome,[3],inactive
same,outcome,[4],inactive
same,outcome,[5],inactive
same,outcome,[6],inactive
same,outcome,[7],inactive
same,outcome,[8],inactive
same,outcome,[9],inactive
CC(Oc1cc(Cl)ccc1Cl)C(=O)O (configuration not stated),outcome,[1],inactive
same,AC50,[2],82.1 µM (active)
same,AC50,[3],100 µM (active)
same,outcome,[4],inactive
same,outcome,[5],inactive
same,outcome,[6],inactive
same,outcome,[7],inactive
same,outcome,[8],inactive
same,outcome,[9],inactive
same,outcome,[10],inactive
CCCSc1ccc2nc(NC(=O)OC)[nH]c2c1,outcome,[1],inactive
same,outcome,[2],inactive
same,outcome,[3],inactive
same,outcome,[4],inactive
same,outcome,[5],inactive
same,outcome,[6],inactive
same,outcome,[7],inactive
same,outcome,[8],inactive
same,outcome,[9],inactive
CCCC(O)C(O)CO (configuration not stated),outcome,[1],inactive
same,outcome,[2],inactive
same,outcome,[3],inactive
same,outcome,[4],inactive
same,outcome,[5],inactive
same,outcome,[6],inactive
same,outcome,[7],inactive
same,outcome,[8],inactive
same,outcome,[9],inactive
O=C1OC2(c3ccccc31)c1ccc(O)c(Br)c1Oc1c2ccc(O)c1Br,outcome,[1],inactive
same,AC50,[2],15.9 µM (active)
same,outcome,[3],inactive
same,outcome,[4],inactive
same,outcome,[5],inactive
same,outcome,[6],inactive
same,outcome,[7],inactive
same,outcome,[8],inactive
same,outcome,[9],inactive
C=CC(=O)OCCC#N,AC50,[1],47.9 µM (active)
same,AC50,[2],62.5 µM (active)
same,outcome,[3],inactive
same,outcome,[4],inactive
same,AC50,[5],41.1 µM (active)
same,outcome,[6],inactive
same,AC50,[7],76.4 µM (active)
same,outcome,[8],inactive
same,outcome,[9],inactive
same,outcome,[10],inactive
C=C(C)CNCC,outcome,[1],inactive
same,AC50,[2],52.9 µM (active)
same,outcome,[3],inactive
same,outcome,[4],inactive
same,outcome,[5],inactive
same,outcome,[6],inactive
same,outcome,[7],inactive
same,outcome,[8],inactive
same,outcome,[9],inactive
same,outcome,[10],inactive
N#Cc1ccc(CC(=O)c2cccc(C(F)(F)F)c2)cc1,outcome,[1],inactive
same,AC50,[2],5.18 µM (active)
same,outcome,[3],inactive
same,outcome,[4],inactive
same,outcome,[5],inactive
same,outcome,[6],inactive
same,outcome,[7],inactive
same,outcome,[8],inactive
same,outcome,[9],inactive
same,outcome,[10],inactive
CCOC(=O)COC(=O)c1cc(Oc2ccc(C(F)(F)F)cc2Cl)ccc1[N+](=O)[O-],outcome,[1],inactive
same,AC50,[2],9.9 µM (active)
same,AC50,[3],12.4 µM (active)
same,AC50,[4],34.3 µM (active)
same,outcome,[5],inactive
same,outcome,[6],inactive
same,outcome,[7],inactive
same,outcome,[8],inactive
same,outcome,[9],inactive
same,outcome,[10],inactive
CCCCN(CCCC)C(=O)N(CCCC)CCCC,AC50,[1],37.2 µM (active)
same,AC50,[2],0.753 µM (active)
same,AC50,[3],61 µM (active)
same,outcome,[4],inactive
same,AC50,[5],52.2 µM (active)
same,AC50,[6],46.8 µM (active)
same,AC50,[7],54.6 µM (active)
same,outcome,[8],inactive
same,AC50,[9],25.5 µM (active)
same,AC50,[10],60.6 µM (active)
CCCCCCCCCCCCN1CCCCCC1=O,outcome,[1],inactive
same,AC50,[2],1.46 µM (active)
same,outcome,[3],inactive
same,outcome,[4],inactive
same,outcome,[5],inactive
same,outcome,[6],inactive
same,outcome,[7],inactive
same,outcome,[8],inactive
same,outcome,[9],inactive
CC(O)C1CCCCC1 (configuration not stated),outcome,[1],inactive
same,outcome,[2],inactive
same,outcome,[3],inactive
same,outcome,[4],inactive
same,outcome,[5],inactive
same,outcome,[6],inactive
same,outcome,[7],inactive
same,outcome,[8],inactive
same,outcome,[9],inactive
same,outcome,[10],inactive
CC1=C(Br)C(=O)C(Br)=C/C1=C(/c1ccccc1S(=O)(=O)O)c1cc(Br)c(O)c(Br)c1C,outcome,[1],inactive
same,AC50,[2],26.2 µM (active)
same,outcome,[3],inactive
same,outcome,[4],inactive
same,outcome,[5],inactive
same,outcome,[6],inactive
same,outcome,[7],inactive
same,outcome,[8],inactive
same,outcome,[9],inactive
same,outcome,[10],inactive
CCCCCCCCC=CCCCCCCCC1=NCCN1CCO,outcome,[1],inactive
same,AC50,[2],60.6 µM (active)
same,AC50,[3],0.261 µM (active)
same,outcome,[4],inactive
same,outcome,[5],inactive
same,outcome,[6],inactive
same,outcome,[7],inactive
same,AC50,[8],25.9 µM (active)
same,outcome,[9],inactive
same,outcome,[10],inactive
COC(=O)c1ccc(C)cc1C1=NC(C)(C(C)C)C(=O)N1 (configuration not stated) (tested in a mixture with another compound),outcome,[1],inactive
same,AC50,[2],15.2 µM (active)
same,outcome,[3],inactive
same,outcome,[4],inactive
same,outcome,[5],inactive
same,outcome,[6],inactive
same,outcome,[7],inactive
same,outcome,[8],inactive
same,outcome,[9],inactive
same,outcome,[10],inactive
